Screens deposited in PubChem BioAssay by several laboratories.
Most compounds without a hit are left out; they make up all but 4.3% or so of the library.
Peg3 promoter: Peg3 promoter-driven luciferase inhibitors, primary screen, cell-based, HeLa, luciferase luminescence | inhibition, % at 20 µM | 360,000 tested, 1.7% active | HeLa PEG-Prom luciferase reporter, overnight;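 active = inhibition of at least 50% at 20 µM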
TRPM1 prom inh: inhibitors of MITF-dependent TRPM1 promoter reporter, primary screen, cell-based, SK-MEL-5, single point, luciferase | SK-MEL-5 TRPM1 promoter luciferase, 24 h | inhibition, % at 12.5 µM | 330,000 tested, 0.83% active | AID 488899, 2010;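 active = mean inhibition across replicates of 60% or more, whatever share of single replicates reaches that level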
CF NFkB inh: inhibitors of PAF-induced NF-kB signaling, primary screen, cell-based, GFP fluorescence, uHTS; 360,000 tested, 0.86% active; inhibition, % at 5 µM; AID 588850, 2011; KKLEB NF-kB-GFP reporter, GFP fluorescence overnight;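 active = at least 50% inhibition at 5 µM, scaled per plate between neutral and stimulator controls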;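 also: PAF is a Pseudomonas aeruginosa culture filtrate used as stimulus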
CHOP inh: inhibitors of CHOP promoter induction, primary screen, cell-based, unfolded protein response, luciferase reporter; CHO-K1 CHOP-promoter luciferase, tunicamycin-induced, 15-18 h; inhibition, % at 10 µM; 220,000 tested, 3.8% active;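 active = compounds that reduced the stress-induced luciferase reporter signal by more than about 70% of percent inhibition, limit read from the data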
HIF-2a inh: HIF-2a reporter inhibitors, primary screen, luminescence, 786-0 RCC cells | 786-0 RCC cells HIF-2a reporter, luciferase luminescence, overnight | inhibition, % at 18.8 µM | 360,000 tested, 0.72% active | AID 624352, 2012;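 active = inhibition of the luminescence signal of 40% or more relative to plate controls, in a single-dose primary screen at 18.75 µM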
KKLEB cytotox: cytotoxicity in KKLEB CF airway cells, primary screen, cytotoxicity control for CF NF-kB inhibitor project, cell-based, uHTS, fluorescence assay plates; KKLEB CF airway cells viability, ATPlite luminescence, overnight; hits give low values; cells stimulated with P. aeruginosa culture filtrate; activity change (cytotoxicity), % at 5 µM; 360,000 tested, 0.36% active;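 active = corrected activity change at or below -50% at 5 µM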
Each line names hits and unclear results; the compound was inactive in the other large screens.

C=C(C)CNC(=S)N/N=C/C1=CCC2CC1C2(C)C (configuration not stated)	CHOP inh 84
Cc1c(C#N)c(O)n(CCO)c(=O)c1N=Nc1ccc2c(c1)COC2=O	TRPM1 prom inh 61.8, CHOP inh 94.2
CC12CCC3C(=CCc4cc(O)ccc43)C1CC(=NO)C2O (configuration not stated)	none (no result: CHOP inh)
COc1ccc(Cl)cc1NC(=O)CN1CCC(n2nnc3cc(C)ccc32)CC1	Peg3 promoter 86, CHOP inh 73
COc1ccccc1OCCn1cc(/C=C(\C#N)C(=O)NCc2ccco2)c2ccccc21	none
NC(=O)CSc1nc2ccccc2c(=O)n1-c1ccccc1	none (no result: CHOP inh)
COc1ccc(OC)c(S(=O)(=O)N2c3ccccc3CC2C)c1 (configuration not stated)	Peg3 promoter 56
COc1cccc(Cn2nnc(C(=O)Nc3cc(Cl)ccc3OC)c2N)c1	none
CC(C)C(NS(=O)(=O)c1cccc2nsnc12)C(=O)Nc1nc2ccc(Cl)cc2s1 (configuration not stated)	CHOP inh 88.5 (no result: TRPM1 prom inh)
O=C(N/N=C/c1ccc(OC(F)F)cc1OC(F)F)NC1CCCCC1	CHOP inh 91
CC(=O)c1sc(N/N=C\c2c(O)ccc3ccccc23)nc1C	none (no result: CHOP inh)
NC(=O)COC(=O)c1sc2ccccc2c1Cl	none
N#CC1=C(N)Oc2n[nH]c(-c3cccs3)c2C1C1C=CCCC1 (configuration not stated)	CHOP inh 96
COc1ccc(N2CCN(CCCNC(=O)CN3CCN(Cc4ccccc4C)C3=O)CC2)cc1	none
COc1cccc(NC(=O)NNC(=O)CCc2ccc(O)c(O)c2)c1	none (no result: CHOP inh)
Cc1ccc(NS(=O)(=O)c2ccc(Cl)c(NC(=S)NC(=O)C3CCCCC3)c2)cc1Cl	CHOP inh 95.6
O=C(CC(c1ccccc1)c1ccccc1)Nc1ccc(Cl)cn1	CHOP inh 78
COc1cc(NC(=O)c2cc3ccccc3cc2O)c(OC)cc1Cl	CF NFkB inh 50.5, CHOP inh 83.2, KKLEB cytotox -55.2
C=CC[C@H](CC(=O)NCCO)C(=O)N[C@H](COC(=O)[C@@H](CC=C)Cc1ccc(F)cc1)C(C)(C)C	none (no result: CHOP inh)
COc1cc(/C=C/C2=NNC(=O)CC2)cc(OC)c1OC	Peg3 promoter 61 (no result: CHOP inh)
Cc1cnc(NC(=O)c2c(O)c3cccc4c3n(c2=O)CCC4)s1	CHOP inh 76 (no result: Peg3 promoter, TRPM1 prom inh, CF NFkB inh, HIF-2a inh, KKLEB cytotox)
COc1cccc(/C=N/Nc2nccnc2Cl)c1O	Peg3 promoter 53, CHOP inh 74
CC1(C)Cc2cccc(OCC(=O)N3CCN(S(=O)(=O)c4ccc(F)cc4)CC3)c2O1	none
Cc1cc(OCCCC(=O)N2CCCCC2)cc(C)c1Cl	CHOP inh 82.5
CC(C)c1ccc(O)c(NC(=S)NC(=O)c2ccc3c(c2)OCO3)c1	none (no result: CHOP inh)
CC(CCN1C(Nc2ccccc2)=NC[C@@H]1C)c1ccccc1 (some centres not stated)	none (no result: CHOP inh)
CCCCn1c(=O)[nH]c(=O)c2c1nc(-c1ccc(OC)c(Br)c1)n2CC(C)C	Peg3 promoter 55 (no result: CHOP inh)
CN(C)CCCNc1cc(O)c2ncccc2c1	Peg3 promoter 81 (no result: CHOP inh)
Cn1c(SCC(=O)Nc2ccc(F)cc2)nc2c([nH]c3ccccc32)c1=O	CHOP inh 85
Cc1ccc(CCC(=O)Nc2cc(Cl)ccc2Cl)o1	none (no result: CHOP inh)
CC(=O)N1c2ccccc2C(C)(c2ccccc2)CC1(C)C (configuration not stated)	none
CC(=O)c1cccc(-c2ccnc3c2CC(C(=O)Nc2cccc(C(F)(F)F)c2)O3)c1 (configuration not stated)	none (no result: TRPM1 prom inh, CHOP inh)
CSc1ncccc1C(=O)OCC(=O)N1CCc2ccccc21	none (no result: CHOP inh)
C/C=C/COC(=O)c1[nH]c2c(c1C)C(=O)CC(c1ccc(N(C)C)cc1)C2 (configuration not stated)	none
CCC(c1nnnn1Cc1ccccc1)N(Cc1ccco1)Cc1cc2cc(OC)ccc2[nH]c1=O (configuration not stated)	none
CCCCCCCCCCCC(=O)NC(C(=O)OCC)C(O)c1cccc([N+](=O)[O-])c1 (configuration not stated)	CHOP inh 92.0
CC(=O)Nc1cccc(NC(=S)Nc2cccc3ccccc23)c1	none (no result: CHOP inh)
O=c1cc(/N=C/c2coc3c(ccc4ccccc43)c2=O)[nH]c(=S)[nH]1	CHOP inh 79
Cn1nnnc1SCc1ccc([N+](=O)[O-])cc1	none
